Test [1] in a line: ATG_CRE_CIS: Attagene CIS-FACTORIAL HepG2 Assay for human cAMP Responsive Element (CRE) binding protein 3 (AID 2282926). As to conditions: HepG2 CRE cis-reporter, Attagene multiplexed mRNA; actives raise or lower the signal. Summed up: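 Assay format: transient reporter transfection of HepG2, 24 h treatment, total RNA isolation with DNase I step. Reporter abundance read by fluorescence after PCR and capillary separation; DMSO-normalised gain or loss fitting.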

The target of test [2] is CCAAT/enhancer-binding protein beta (Homo sapiens) (UniProt P17676). In words: ATG_C_EBP_CIS: Attagene CIS-FACTORIAL HepG2 Assay for human CCAAT/Enhancer Binding Protein (C/EBP) beta (AID 2282927). To be noted: HepG2 Attagene cis-factorial transcription factor reporter; actives raise or lower the signal. The gist of the method:
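Transiently transfected HepG2 (MRTU library, endogenous TF-driven promoters); 24 h dosing; total RNA → oligo(dT) RT → PCR → 6-FAM primer extension → HpaI digest → CE; fit bidirectionally vs DMSO.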

A short description of test [3]: ATG_CMV_CIS: Attagene CIS-FACTORIAL HepG2 Assay for human CMV (Internal Marker) (AID 2282928).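 Note: endpoint acts as a background internal control marker rather than a target.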 As to conditions: HepG2 CMV promoter reporter, transcription factor profiling; actives raise or lower the signal. Summed up:
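Readout: fluorescent reporter cDNA fragments separated by capillary electrophoresis after RT-PCR and HpaI cut. Cells: HepG2 carrying transfected cis-promoter reporter constructs, dosed 24 h. Endpoint serves as background internal-marker control, fit bidirectionally versus DMSO.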

Test [4] in a line: ATG_DR4_LXR_CIS: Attagene CIS-FACTORIAL HepG2 Assay for human Liver X Receptor (LXR), DR4 submotif (AID 2282929). To be noted: HepG2 Attagene DR4 cis-reporter, mRNA transcription; actives raise or lower the signal. Summed up:
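Fluorescence intensity of labelled reporter cDNA fragments, separated by capillary electrophoresis, gives the signal. HepG2 cells bearing cis-regulated reporter constructs were treated 24 h; activity fitted bidirectionally relative to DMSO negative control.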

Test [5] addresses Aryl hydrocarbon receptor (Homo sapiens) (UniProt P35869). Put plainly: ATG_Ahr_CIS: Attagene CIS-FACTORIAL HepG2 Assay for human Aryl Hydrocarbon Receptor (Ahr) (AID 2282930). As to conditions: HepG2 AhR cis-factorial reporter transcription; actives raise or lower the signal. Summed up:
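Read-out: reporter mRNA quantified by RT-PCR with fluorescent primer extension and capillary electrophoresis. Human HepG2 liver cells carried transfected cis-promoter reporter units and were exposed to chemical for 24 h; gain or loss fitted relative to DMSO.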

The nature of test [6]: ATG_AP_1_CIS: Attagene CIS-FACTORIAL HepG2 Assay for human Activator Protein 1 (AP-1) (AID 2282931). To be noted: HepG2 Attagene cis-factorial AP-1 reporter mRNA; actives raise or lower the signal. The gist of the method: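 Multiplexed HepG2 reporter assay, 24 h dosing. mRNA induction detected by RT-PCR plus capillary electrophoresis. Activity fitted in both directions against DMSO.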

Test [7] is described as follows: ATG_AP_2_CIS: Attagene CIS-FACTORIAL HepG2 Assay for human Activator Protein 2 (AP-2) (AID 2282932). As to conditions: HepG2 AP-2 cis-reporter, Attagene transcription factor profiling; actives raise or lower the signal. Summed up:
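Read-out: fluorescent reporter mRNA via RT-PCR and capillary electrophoresis, 24 h post-dose in transiently transfected HepG2. Endogenous factors drive cis-promoter reporters; gain or loss of signal fitted bidirectionally against DMSO.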

The nature of test [8]: ATG_BRE_CIS: Attagene CIS-FACTORIAL HepG2 Assay for human Bone Morphogenetic Protein (BMP) Response Element (BRE) (AID 2282933). To be noted: HepG2 BMP response element reporter, Attagene transcription factor profiling; actives raise or lower the signal. Summed up: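 Transient MRTU transfection of human HepG2 liver cells; 24 h compound treatment; total RNA isolated, reverse-transcribed, PCR-amplified, 6-FAM labelled, HpaI-cut, capillary electrophoresis. DMSO = negative control/baseline, bidirectional fit.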

The target of test [9] is Retinoic acid receptor alpha (Homo sapiens) (UniProt P10276). Put plainly: ATG_DR5_RAR_CIS: Attagene CIS-FACTORIAL HepG2 Assay for human Retinoic Acid Receptor Alpha (RARE), DR5 submotif (AID 2282934). To be noted: HepG2 Attagene cis-factorial RARE DR5 reporter, mRNA; actives raise or lower the signal. Summed up: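 Read-out: DR5-driven reporter transcript measured by RT-PCR, 6-FAM primer extension, HpaI digest and capillary electrophoresis. Human HepG2 liver cells carry transiently transfected cis-element reporter constructs; dosing lasts 24 h. Gain or loss of signal fitted against DMSO baseline.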

Test [10] has as its target Transcription factor E2F1 (Homo sapiens) (UniProt Q01094). In words: ATG_E2F_CIS: Attagene CIS-FACTORIAL HepG2 Assay for human E2F Transcription Factor 1 (AID 2282935). As to conditions: HepG2 Attagene cis-reporter, E2F reporter RNA transcripts; actives raise or lower the signal. Summed up:
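Transient MRTU transfection of HepG2; 24 h compound exposure; RNA → oligo(dT) RT → PCR → FAM label → HpaI cut → CE fluorescence. Gain/loss of signal fit against DMSO.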

Active and inactive are the calls of the source. Rule for the calls: active = hit-call score of the fitted dose curve at least 0.9, where 1 is the maximum; inactive = score below 0.9.

Chain of CCAAT/enhancer-binding protein beta (Homo sapiens) (P17676 whole entry, looked up): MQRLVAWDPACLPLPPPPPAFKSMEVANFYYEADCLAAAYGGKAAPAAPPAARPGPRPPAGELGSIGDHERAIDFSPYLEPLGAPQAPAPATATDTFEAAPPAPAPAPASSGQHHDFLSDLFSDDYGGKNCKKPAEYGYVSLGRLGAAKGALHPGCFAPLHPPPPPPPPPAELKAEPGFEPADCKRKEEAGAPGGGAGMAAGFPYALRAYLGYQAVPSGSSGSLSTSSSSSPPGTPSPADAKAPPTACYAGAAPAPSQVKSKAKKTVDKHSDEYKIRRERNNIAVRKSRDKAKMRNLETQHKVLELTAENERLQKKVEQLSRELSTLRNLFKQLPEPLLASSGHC
Chain of Transcription factor E2F1 (Homo sapiens) (Q01094 whole entry, looked up): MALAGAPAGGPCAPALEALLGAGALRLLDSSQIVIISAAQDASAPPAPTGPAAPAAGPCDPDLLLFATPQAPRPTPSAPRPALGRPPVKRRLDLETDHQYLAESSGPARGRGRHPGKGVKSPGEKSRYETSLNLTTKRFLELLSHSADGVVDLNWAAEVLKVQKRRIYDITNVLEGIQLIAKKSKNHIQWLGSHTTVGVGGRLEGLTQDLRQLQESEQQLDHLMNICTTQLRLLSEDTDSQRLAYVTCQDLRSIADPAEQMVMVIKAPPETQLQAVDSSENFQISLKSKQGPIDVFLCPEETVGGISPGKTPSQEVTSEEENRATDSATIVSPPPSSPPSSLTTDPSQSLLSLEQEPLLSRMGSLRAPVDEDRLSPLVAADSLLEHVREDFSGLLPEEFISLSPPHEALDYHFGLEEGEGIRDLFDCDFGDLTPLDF
Chain of Retinoic acid receptor alpha (Homo sapiens) (P10276 whole entry, looked up): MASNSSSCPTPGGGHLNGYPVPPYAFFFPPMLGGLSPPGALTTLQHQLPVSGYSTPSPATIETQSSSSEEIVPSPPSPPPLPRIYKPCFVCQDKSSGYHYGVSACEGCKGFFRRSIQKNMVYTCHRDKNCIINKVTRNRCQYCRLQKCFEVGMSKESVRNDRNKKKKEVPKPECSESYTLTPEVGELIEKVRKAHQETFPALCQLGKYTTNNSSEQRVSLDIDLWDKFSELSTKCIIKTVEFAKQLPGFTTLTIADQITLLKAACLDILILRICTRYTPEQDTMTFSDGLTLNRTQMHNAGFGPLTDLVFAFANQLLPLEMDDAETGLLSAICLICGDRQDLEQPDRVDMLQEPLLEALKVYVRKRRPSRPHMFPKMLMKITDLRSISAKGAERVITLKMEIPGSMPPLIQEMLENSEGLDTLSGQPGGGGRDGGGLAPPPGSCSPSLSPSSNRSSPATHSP
Chain of Aryl hydrocarbon receptor (Homo sapiens) (P35869 whole entry, looked up): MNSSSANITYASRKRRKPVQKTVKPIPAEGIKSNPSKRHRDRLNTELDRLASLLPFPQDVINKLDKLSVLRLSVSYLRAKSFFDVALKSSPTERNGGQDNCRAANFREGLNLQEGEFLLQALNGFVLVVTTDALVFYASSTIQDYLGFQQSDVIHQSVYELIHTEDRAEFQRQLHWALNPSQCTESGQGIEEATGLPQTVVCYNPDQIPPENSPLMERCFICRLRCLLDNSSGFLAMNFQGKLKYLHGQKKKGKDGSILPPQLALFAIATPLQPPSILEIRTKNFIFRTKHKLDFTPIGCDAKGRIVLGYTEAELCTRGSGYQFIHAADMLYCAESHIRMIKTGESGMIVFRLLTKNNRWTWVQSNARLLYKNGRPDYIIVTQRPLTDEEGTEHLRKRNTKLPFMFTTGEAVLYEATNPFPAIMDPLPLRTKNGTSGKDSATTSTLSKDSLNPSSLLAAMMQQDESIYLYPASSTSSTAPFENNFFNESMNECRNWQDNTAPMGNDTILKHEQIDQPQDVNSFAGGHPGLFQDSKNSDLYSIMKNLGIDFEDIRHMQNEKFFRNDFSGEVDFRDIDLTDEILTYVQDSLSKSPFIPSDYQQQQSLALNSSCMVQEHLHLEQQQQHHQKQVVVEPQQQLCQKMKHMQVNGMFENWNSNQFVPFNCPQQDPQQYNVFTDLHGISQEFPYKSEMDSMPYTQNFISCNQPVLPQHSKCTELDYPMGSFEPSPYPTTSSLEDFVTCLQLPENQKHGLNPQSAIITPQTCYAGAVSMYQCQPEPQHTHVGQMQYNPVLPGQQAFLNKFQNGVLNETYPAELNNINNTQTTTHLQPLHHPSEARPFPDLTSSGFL

As for `O=C(O)c1cc(Cl)cc([N+](=O)[O-])c1Cl`, the compound was classed as inactive in [1], in test [2], in test [3], in [4], in test [5] and in test [6]. Also, the call in test [7], in test [8], in test [9] and in [10] was inactive.
The term AC50 denotes the concentration at which the activity in the assay is half-maximal. For the compound `CCCCC(CC)CCC(CC(C)C)OS(=O)(=O)O` (stereo not given), the concentration at half-maximal activity (AC50) was 142 µM (active) in test [1] and 139 µM (active) in test [6]. Moreover, the result in test [2], in test [3], in test [4], in test [5], in test [7] and in [8] was inactive. The compound was called inactive in [9] and in test [10].
With `CCCCCCCCCCCCCCCC(=O)OCC`, the result in test [1], in test [2], in test [3], in test [4], in test [5] and in test [6] was inactive. Moreover, the result in [7], in [8], in test [9] and in test [10] was inactive.
Regarding `CC1=Nc2ccc3ccccc3c2C1(C)C`, the compound was called inactive in test [1], in test [2], in test [4], in test [5], in test [7] and in [9]. Further, the outcome in test [10] was inactive. The AC50 in [3] was 66.4 µM (active); in [6], 66 µM (active); in test [8], 65.7 µM (active).
Consider `C[Si](C)O[Si](C)(C)O[Si](C)(C)O[Si](C)C`, for which the result in [1], in test [2], in test [3], in test [4], in test [5] and in [6] was inactive. The compound was called inactive in test [7], in test [8], in test [9] and in [10].
Regarding `C=C(C)C(=O)OCCO`, the compound was called inactive in test [1], in test [2], in [3], in [4], in test [5] and in test [6]. In addition, the call in [7], in [8], in [9] and in test [10] was inactive.
For `COCC(C)N` (stereo not given), the call in test [1], in test [2], in test [3], in test [4], in test [5] and in test [6] was inactive. In addition, the outcome in test [7], in test [8], in [9] and in test [10] was inactive.
With `COc1ccc(-c2coc3cc(O)ccc3c2=O)cc1`, the compound was classed as inactive in test [1], in [2], in test [3], in [4], in test [6] and in [7]. Besides, the compound was called inactive in test [8], in test [9] and in test [10]. In addition, the half-maximal activity concentration (AC50) in test [5] is 20 µM (active).
As for `CC(C)(C)C(=O)C=Cc1ccc(Cl)cc1`, the result in test [1], in test [3], in test [5], in test [9] and in test [10] was inactive. The concentration at half-maximal activity (AC50) in [2] was 26.5 µM (active); in test [4], 17.2 µM (active); in test [6], 26 µM (active); in test [7] it was 169 µM (active); in [8], 12.3 µM (active).
`C=CCCCCCCCCC(=O)OCCCC`: the call in test [1], in test [2], in [3], in test [4], in test [5] and in test [6] was inactive. For the same compound, the compound was classed as inactive in test [7], in test [8], in test [9] and in test [10].
For `COc1c2ccoc2cc2oc(=O)ccc12`, the compound was classed as inactive in test [1], in test [2], in [3], in test [4], in test [5] and in [6]. The result in test [7], in test [8], in test [9] and in test [10] was inactive.
On to `CCCCCCCCO[C@@H]1O[C@H](CO)[C@@H](O)[C@H](O)[C@H]1O`, for which the call in [1], in [2], in test [3], in test [4], in test [5] and in test [6] was inactive. The result in test [7], in test [8], in [9] and in test [10] was inactive.
On to `C=C1C2CCC(C2)C1(C)C` (stereo not given), for which the outcome in test [1], in test [2], in test [3], in test [4], in test [5] and in test [6] was inactive. For the same compound, the outcome in [7], in [8], in [9] and in test [10] was inactive.
In the case of `C=C(C)CCO`, the compound was classed as inactive in test [1], in [2], in test [3], in test [4], in test [5] and in [6]. Besides, the compound was classed as inactive in test [7], in test [8], in [9] and in test [10].
Consider `CCOCC(=O)O`, for which the result in test [1], in test [2], in test [3], in test [4], in test [5] and in [6] was inactive. Besides, the call in test [7], in test [8], in test [9] and in test [10] was inactive.
Take `O=C(C(Cl)Cl)N1CCOC12CCCCC2`: the compound was called inactive in [1], in test [2], in [3], in test [5], in test [7] and in test [8]. Moreover, the call in test [9] and in test [10] was inactive. The half-maximal activity concentration (AC50) is 12 µM (active) in test [4] and 69.1 µM (active) in test [6].
As for `COc1ccc(NC(C)=O)cc1N`, the compound was classed as inactive in [1], in [2], in test [3], in test [4], in test [6] and in test [7]. For the same compound, the result in [8], in test [9] and in test [10] was inactive. Also, in test [5], the half-maximal activity concentration (AC50) is 50.4 µM (active).
Take `CCN(CC#N)c1cccc(C)c1`: the outcome in test [1], in test [2], in test [3], in test [4], in test [5] and in test [6] was inactive. Besides, the outcome in test [7], in test [8], in test [9] and in test [10] was inactive.
Take `O=C(O)c1ccccc1Nc1cccc(C(F)(F)F)c1`: the call in test [1], in test [2], in [3], in [5], in [7] and in [8] was inactive. Besides, the call in [9] and in test [10] was inactive. Moreover, the values for the AC50 in test [4] and in test [6] were 9.37 µM (active) and 60 µM (active), respectively.

Source of the values: PubChem BioAssay (EPA / NIEHS).
